Compound activity: PubChem BioAssay, Broad Institute
T cruzi growth-1: T. cruzi proliferation inhibition; T. cruzi beta-gal in NIH3T3, GalScreen luminescence, 90 h; inhibition, % at 8.34 µM; 77,000 compounds, 5.9% hits; AID 624255;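 active = mean inhibition above about 93%, with at least 55% of replicates each passing it, limit read from the data, passing the limit was not always enough; inconclusive = only one of those two conditions holds; inactive = neither condition holds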
Pf Dd2 inh: blocks growth of Plasmodium falciparum Dd2 parasites; P. falciparum Dd2 growth, SYBR Green, 72 h; active compounds read low; 94,000 compounds, 2.3% hits; AID 1159554; activity change, % at 10 µM; in the data active = activity change below about -80%; inconclusive = no clear call, values can overlap the other calls
C diff growth: inhibitors of Clostridium difficile growth; Clostridium difficile clinical isolate growth, OD600, 24 h; active compounds read low; growth activity, negative = inhibition, % at 16 µg/mL (by protocol); 86,000 compounds, 0.25% hits; AID 1259249;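 active = mean growth activity at or below -80% and every replicate also at or below -80%; inconclusive = mean at or below -80% but some replicate above -80%; inactive = mean growth activity above -80%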;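 note: 0% = DMSO wells and -100% = levofloxacin 16 µg/mL wells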
T cruzi growth-2: Trypanosoma cruzi proliferation inhibition. shares compounds with T cruzi growth-1. T. cruzi beta-gal in NIH3T3, GalScreen luminescence, 90 h. inhibition, % at 8.35 µM. 5,600 compounds, 72% hits;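 active = mean replicate inhibition above about 95% and at least 55% of replicates individually reaching it, limit read from the data; inconclusive = only one of the two criteria is met; inactive = neither criterion is met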
T cruzi growth-3: blocks T. cruzi growth in NIH3T3 host cells. 5,600 compounds, 21% hits. shares compounds with T cruzi growth-1. T. cruzi beta-gal in NIH3T3, GalScreen luminescence, 90 h. inhibition, % at 2.09 µM. AID 651740;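 active = mean inhibition above about 95%, with at least 55% of replicates also reaching it, limit read from the data; inconclusive = meets just one of the two conditions; inactive = meets neither condition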;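 note: plate controls were neutral control median for no effect and positive control median for full effect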
NIH3T3 tox: cytotoxicity in mouse NIH/3T3 fibroblasts; 5,600 compounds, 14% hits; cytotoxicity (signal decrease), % at 8.35 µM; NIH/3T3 viability, CellTiter-Glo ATP luminescence, 90 h; shares compounds with T cruzi growth-1;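 active = mean signal decrease across replicates above about 35% based on untreated-well scatter, with enough replicates individually passing, limit read from the data; inconclusive = no rule stated though some were filed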;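 note: 0% = median of neutral control wells and 100% = median of positive control wells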
3T3 cytotox 2: NIH/3T3 (mouse) viability loss; 5,600 compounds, 56% hits; inhibition, % at 24.9 µM; shares compounds with T cruzi growth-1; NIH/3T3 viability, CellTiter-Glo ATP luminescence, 90 h;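 active = mean loss of cell viability signal at or above a set limit, and enough replicates individually reaching it; inconclusive = meets only the mean limit or only the replicate share; inactive = meets neither condition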;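 note: 0% = median of neutral control wells and 100% = median of positive control wells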
Numbers without * were called inactive; u = inconclusive; x = no result shown. Rows were chosen to be rich in hits. Some 6.7% of all compounds tested hit in one or more screens of this group.

SMILES	T cruzi growth-1	Pf Dd2 inh	C diff growth	T cruzi growth-2	T cruzi growth-3	NIH3T3 tox	3T3 cytotox 2
C[C@@H]1CN([C@H](C)CO)S(=O)(=O)c2ccc(C3=CCCCC3)cc2O[C@H]1CN(C)C(=O)Cc1ccncc1	99.6*	-78.6	-1.9	102.9*	66.5	27.7	35.9*
O=C(Nc1cccc(F)c1)N1CCCCN2[C@@H](CO)[C@@H](c3ccc(-c4ccncc4)cc3)[C@@H]2C1	u	-57.6	11.4	104.5*	82.9	22.6	43.1*
Cc1ccccc1S(=O)(=O)N1C[C@@H]2N[C@H](C1)C2c1ccc(-c2ccc(C(=O)N(C)C)cc2)cc1 (stereo not given in full)	x	-24.4	-15.6	x	x	x	x
O=C(C[C@@H]1C=C[C@@H](NC(=O)c2cccnc2)[C@@H](CO)O1)NCc1ccc(Cl)c(Cl)c1	23.1	-31.1	x	x	x	x	x
OC[C@@H]1[C@H](c2ccc(C3=CCCC3)cc2)[C@H]2CN(Cc3cccnc3)CCCCN12	98.6	-22.8	-0.3	x	x	x	x
C[C@@H]1CN([C@H](C)CO)C(=O)c2c(c3ccccc3n2C)-c2ccccc2CO[C@@H]1CN(C)C(=O)N[C@H](C)c1ccccc1	23.9	-29.5	-5.4	x	x	x	x
COc1cccc(-c2ccc([C@H]3[C@@H](CO)N4C(=O)CN(C(=O)C5CCCC5)C[C@@H]34)cc2)c1	x	-22.4	4.0	x	x	x	x
COc1ccc(NC(=O)Nc2cccc3c2O[C@@H](CN(C)S(=O)(=O)c2ccccc2)[C@@H](C)CN([C@H](C)CO)C3=O)cc1	32.8	0.5	3.8	x	x	x	x
COCC(=O)N1CC[C@@H]2[C@@H](CO)N(C)c3ccc(-c4ccccc4)cc3[C@@H]21	97.8*	-37.4	-1.7	104.1*	56.3	-26.6	-19.7
C[C@@H]1CCCCO[C@@H](CN(C)CC2CCCCC2)[C@H](C)CN([C@@H](C)CO)C(=O)c2cc(NC(=O)Nc3cccc4ccccc34)ccc2O1	116.7	-79.2	2.4	x	x	x	x
CN1c2ccc(-c3ccc(F)cc3)cc2[C@@H]2[C@@H](CCN2C(=O)Cc2ccccn2)[C@H]1CO	10.1	-27.7	-10.4	x	x	x	x
C[C@@H]1CN([C@H](C)CO)C(=O)c2cc(NS(=O)(=O)c3ccccc3)ccc2O[C@@H](C)CCCCO[C@@H]1CN(C)S(=O)(=O)c1ccc(Cl)cc1	u	-74.4	1.2	x	x	x	x
CCC(=O)N1CCCCN2[C@H](CO)[C@H](c3ccc(C#Cc4cccnc4)cc3)[C@H]2C1	101.3*	11.1	-0.6	100.1*	39.5	3.6	-11.0
O=C(CN1CCOCC1)N1CCCCN2[C@H](CO)[C@@H](c3ccc(C#Cc4ccccc4)cc3)[C@@H]2C1	64.3	-0.9	-1.6	x	x	x	x
COc1ccc(S(=O)(=O)N(C)C[C@@H]2OCc3ccccc3-c3c(n(C)c4ccccc34)C(=O)N([C@@H](C)CO)C[C@@H]2C)cc1	u	-87.2*	x	100.0*	66.6	-17.3	24.2*
COc1cccc(S(=O)(=O)N(C)C[C@H]2Oc3cc(C#CCN(C)C)ccc3S(=O)(=O)N([C@@H](C)CO)C[C@H]2C)c1	57.4	-65.5	11.3	x	x	x	x
C[C@H]1CN([C@@H](C)CO)C(=O)c2cccc(NC(=O)Nc3ccc(C(F)(F)F)cc3)c2O[C@H]1CN(C)C(=O)Nc1cccc2ccccc12	100.6*	-38.5	1.8	93.3	112.5*	62.6*	105.0*
CN(C)CC(=O)Nc1ccc2c(c1)[C@@H]1C[C@@H](CC(=O)N3CCc4ccccc4C3)O[C@H](CO)[C@@H]1O2	-20.3	7.7	x	x	x	x	x
C[C@H](CO)N1C[C@H](C)[C@H](CN(C)Cc2ccncc2)OCCCC[C@H](C)Oc2ccc(NC(=O)Cc3ccccc3)cc2C1=O	103.2*	-1.5	-5.9	96.0*	82.3	7.5	7.5
O=C(NCCN1CCCCC1)[C@H]1N[C@H]2c3ccc(-c4cccnc4)c(=O)n3C[C@H]2[C@@H]1CO	18.5	x	x	x	x	x	x
Cc1ccc(S(=O)(=O)Nc2cccc3c2O[C@@H](CN(C)Cc2ccc(Oc4ccccc4)cc2)[C@@H](C)CN([C@@H](C)CO)C3=O)cc1	27.9	12.8	53.2	x	x	x	x
C[C@@H]1CN([C@@H](C)CO)S(=O)(=O)c2ccc(C#CC3CC3)cc2O[C@H]1CN(C)Cc1ccccn1	u	-36.8	-6.2	99.7*	79.3	64.5*	72.2*
CC(C)NC(=O)N(C)C[C@H]1Oc2ccc(NC(=O)CCN3CCOCC3)cc2CC(=O)N([C@H](C)CO)C[C@@H]1C	x	23.7	-6.5	x	x	x	x
C[C@@H]1CN([C@H](C)CO)C(=O)c2cc(C#Cc3ccccc3F)cnc2O[C@@H]1CN(C)S(C)(=O)=O	7.5	12.8	x	x	x	x	x
C[C@@H]1CN([C@H](C)CO)C(=O)c2cccc(NC(=O)c3cnccn3)c2O[C@H]1CN(C)Cc1ccc2c(c1)OCO2	47.7	-4.6	-2.7	x	x	x	x
SMILES	T cruzi growth-1	Pf Dd2 inh	C diff growth	T cruzi growth-2	T cruzi growth-3	NIH3T3 tox	3T3 cytotox 2
COc1ccc(-c2cnc3c(c2)C(=O)N([C@@H](C)CO)C[C@@H](C)[C@@H](CN(C)C(=O)C2CCCCC2)O3)cc1	x	-9.5	2.3	x	x	x	x
C[C@@H]1CN([C@H](C)CO)C(=O)Cc2cc(NC(=O)CCC(F)(F)F)ccc2O[C@H]1CN(C)C(=O)NC1CCCCC1	6.5	2.2	0.8	x	x	x	x
O=C(C[C@H]1C[C@H]2c3cc(NC(=O)CC4CC4)ccc3O[C@H]2[C@@H](CO)O1)NCCc1ccccc1	18.9	-12.8	-30.5	x	x	x	x
C[C@@H]1CCCCO[C@H](CN(C)Cc2ccccc2)[C@@H](C)CN([C@H](C)CO)C(=O)c2cc(NC(=O)c3ccccc3)ccc2O1	24.6	7.8	2.4	x	x	x	x
CC(C)CC#Cc1ccc2c(c1)O[C@@H](CN(C)S(C)(=O)=O)[C@H](C)CN([C@H](C)CO)S2(=O)=O	-17.0	-53.2	x	x	x	x	x
C[C@@H]1CN([C@@H](C)CO)C(=O)c2cc(NC(=O)Nc3cccc4ccccc34)ccc2O[C@@H](C)CCCCO[C@@H]1CN(C)Cc1ccccc1	116.3*	-61.3	6.6	110.1*	101.1*	26.6	u
C[C@H]1CN([C@@H](C)CO)C(=O)c2cccc(NC(=O)Nc3ccc(F)cc3)c2O[C@@H]1CN(C)Cc1ccc(Oc2ccccc2)cc1	u	-20.9	x	102.7*	85.3	4.6	36.8*
C[C@@H]1CN([C@H](C)CO)S(=O)(=O)c2ccc(-c3ccc(C#N)cc3)cc2O[C@@H]1CN(C)Cc1cccc(F)c1	x	3.2	17.6	x	x	x	x
CO[C@H]1CC[C@H]2CCOc3ccc(C#N)cc3C(=O)N(C)[C@@H](C)C(=O)N(C)C[C@H]1O2	-1.7	x	-3.0	x	x	x	x
COc1ccccc1NC(=O)N1CC(=O)N2[C@H](C1)[C@H](c1ccc(-c3ccc(C)cc3)cc1)[C@@H]2CO	x	3.2	14.4	x	x	x	x
C[C@@H]1CN([C@H](C)CO)C(=O)c2cc(Br)cnc2O[C@@H]1CN(C)CC1CCCC1	73.3	12.6	x	x	x	x	x
O=C(C1CC1)N1CCCCN2[C@@H](CO)[C@@H](c3ccc(C#CC4CC4)cc3)[C@@H]2C1	50.0	12.9	-14.8	x	x	x	x
O=C(C1CCCC1)N1CC2(C1)[C@H](c1ccccc1)[C@@H](CO)N2CC1CCCC1	x	-14.1	11.1	x	x	x	x
C/C=C/c1ccc([C@@H]2[C@H](CO)N(C(C)=O)C23CN(C(=O)NC2CCCC2)C3)cc1	x	3.2	0.4	x	x	x	x
Cc1ccc(S(=O)(=O)Nc2ccc3c(c2)CC(=O)N([C@H](C)CO)C[C@@H](C)[C@@H](CN(C)C(=O)Nc2ccc4c(c2)OCO4)O3)cc1	0.3	24.2	-13.0	x	x	x	x
